Screens as filed in PubChem BioAssay.
The list is not random: actives were taken first. Their share in the collection is about 7.4%.
M1 ag – M1 muscarinic receptor agonists, primary screen, CHO-M1 cells, Fluo-4 calcium, agonist mode | Muscarinic acetylcholine receptor M1 | Fluo-4 calcium fluorescence; hits give high values | B-score at 10 µM | 3% of 64,000 active;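 active = fluorescence rise, raw or as B-score row- and column-corrected plate score, outside the 99.7% band of its plate's samples, either direction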
M1 antagonist – antagonists of rat M1 muscarinic receptor; 3.4% of 64,000 active; CHO-M1 cells, Fluo-4 calcium, ACh EC80 antagonist mode; hits give low values; B-score at 10 µM; Muscarinic acetylcholine receptor M1 (Rattus norvegicus), P08482;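 active = calcium fluorescence response, raw or row-and-column corrected B-score, differing from the plate sample mean either way at a set confidence level, mostly lower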
FXIIa mix inh – human factor XIIa inhibitors, primary screen, biochemical, pooled compound mixtures, fluorogenic substrate. Coagulation factor XII (Homo sapiens), P00748. purified FXIIa. inhibition, % at 5 µM. 0.2% of 62,000 active. AID 684, 2007
Target sequence (P00748 20-372 limits assumed): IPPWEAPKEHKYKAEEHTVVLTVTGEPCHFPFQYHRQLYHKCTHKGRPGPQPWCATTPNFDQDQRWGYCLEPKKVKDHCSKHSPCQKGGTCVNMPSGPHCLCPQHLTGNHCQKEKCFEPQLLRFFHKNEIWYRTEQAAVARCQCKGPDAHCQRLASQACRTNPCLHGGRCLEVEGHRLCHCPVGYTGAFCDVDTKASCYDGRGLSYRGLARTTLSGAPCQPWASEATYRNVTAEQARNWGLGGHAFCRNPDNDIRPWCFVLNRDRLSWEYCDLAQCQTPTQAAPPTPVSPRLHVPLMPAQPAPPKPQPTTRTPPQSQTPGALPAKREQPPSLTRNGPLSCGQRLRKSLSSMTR
Target sequence (P00748 373-615 limits assumed): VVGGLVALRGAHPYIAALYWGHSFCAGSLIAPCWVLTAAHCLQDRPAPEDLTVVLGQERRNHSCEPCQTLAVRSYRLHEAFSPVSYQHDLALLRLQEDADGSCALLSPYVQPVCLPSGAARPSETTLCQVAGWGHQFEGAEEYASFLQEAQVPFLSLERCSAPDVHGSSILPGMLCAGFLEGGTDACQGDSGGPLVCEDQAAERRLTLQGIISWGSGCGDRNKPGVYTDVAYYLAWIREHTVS
D1 mod – D1 CRE-luciferase signal change, two-sided – cell-based, HEK293 D1, dopamine EC30, D1 allosteric modulator project, primary screen; D(1A) dopamine receptor (Homo sapiens), P21728; dopamine EC30 potentiation; actives deviate in either direction; B-score at 10 µM; 5.9% of 58,000 active; AID 641, 2007;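 active = luminescence count or its row- and column-corrected plate score outside the 99.7% band of the plate's sample wells, on either side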
FXIa inh mix – FXIa protease inhibitors in compound pools, primary screen, biochemical, 10-compound mixtures; 0.19% of 62,000 active; Coagulation factor XI (Homo sapiens), P03951; inhibition, % at 5 µM; purified FXIa, fluorogenic substrate, pooled mixtures; AID 680, 2007;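 note: each value is inhibition by a whole ten-compound pool holding the compound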
DAT uptake mod – changed hDAT dopamine uptake under cocaine IC80, either direction, primary screen, cocaine antagonist project, cell-based, LLC-PK1 hDAT, [14C]-dopamine uptake, MLSMR | LLC-PK1 hDAT cells, [14C]-dopamine uptake with cocaine IC80; actives deviate in either direction | AID 449768, 2010 | 1.3% of 110,000 active | Sodium-dependent dopamine transporter (Homo sapiens), Q01959 | B-score at 10 µM;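 active = Z score or B-score, a plate-position-corrected score, falls beyond the plate's 99.7% confidence bounds, in either direction; inactive = both scores lie inside the 99.7% bounds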
A number is an active result; . = inactive; / = not tested or not shown. Cut-off read from the data, not from the text of the source, unless noted: active = inhibition above about 20% (passing the limit was not always enough); inactive = the rest.

SMILES | M1 ag | M1 antagonist | FXIIa mix inh | D1 mod | FXIa inh mix | DAT uptake mod
CC1CCCN(C(=O)CSc2nnc3n(C4CCCC4)c(=O)c4ccccc4n23)C1 (stereo not given) | . | . | . | . | . | 3.1
Cc1sc2ncnc(SCc3ccco3)c2c1C | . | . | . | . | . | .
O=C(Nc1ccc2c(c1)OCCO2)NC1CCCCC1 | . | . | . | -3.1 | . | .
CCOC(=O)CSc1nc2c(c(=O)[nH]c(=O)n2C)n1CCCc1ccccc1 | / | / | . | . | . | .
CCc1nn(CC(=O)NCCCN(CC)Cc2ccccc2)c(=O)c2cc3sccc3n12 | . | . | . | -4.6 | . | .
O=C(NCc1cccnc1)NC1(C(F)(F)F)Oc2ccccc2O1 | . | . | . | . | . | -5.8
O=C(CS(=O)(=O)Cc1ccccc1)Nc1nc2ccccc2s1 | . | . | . | . | . | .
Cc1cc(NC(=O)CCC(=O)N(CCc2ccccc2)C(C(=O)NC2CCCC2)c2ccco2)no1 (stereo not given) | . | 2.4 | . | . | . | .
O=c1c(-c2ccco2)[n+]([O-])c2ccccc2n1OCc1ccccn1 | . | . | . | . | 29 | .
O=C(CC1C(=O)NC2CCCCC2N1C(=O)c1ccc(F)cc1)Nc1ccccc1 (stereo not given) | / | / | / | / | / | 2.9
Cc1ccc(Nc2nc(N3CCOCC3)c3ccccc3n2)cc1 | . | . | . | -5.8 | . | .
C#CCOCCOCCOCCNc1nc(N2CCN(C(=O)[C@H](CCC(=O)O)n3cc(C(N)Cc4ccc(O)cc4)nn3)CC2)nc(N2CCN(C(=O)[C@H](CCC(=O)O)n3cc(C(N)CC(C)C)nn3)CC2)n1 (stereo not given in full) | / | / | / | / | / | .
CC(=O)c1c(C(C)=O)c(C)n(NC(=O)c2ccc(Cl)cc2)c1C | / | / | / | / | / | .
CCC1=C(OC(=O)N(CC)CC)N2C(=O)OC(=NCc3ccccc3)[C@]2(C)[C@H]2C1=CC[C@H]1C(=O)N(c3ccccc3)C(=O)[C@H]12 | / | / | / | / | / | 1.8
Oc1ccc(Nc2nc(N3CCCC3)c3ccccc3n2)cc1 | . | . | . | . | . | .
CCCC(c1nnnn1Cc1ccco1)N1CCN(C(=O)c2ccco2)CC1 (stereo not given) | . | 0.15 | . | . | . | .
COc1ccccc1CNC(=O)c1ccccc1N | / | / | / | / | / | .
Cc1ccc2cc(CN(Cc3cccs3)C(=O)c3ccco3)c3nnnn3c2c1C | . | . | . | 3.7 | . | /
CC(CN1CCCC(C(N)=O)C1)c1ccccc1 (stereo not given) | . | . | . | -3.4 | . | .
Cc1ccc(OCC(=O)N2CCN(c3nnc(-c4ccccc4)c4ccccc34)CC2)cc1 | / | / | / | / | / | 3.04
Cc1cc(F)c(F)c(C(=O)N2CCOCC2)c1Cl | / | / | / | / | / | .
COc1ccc(-c2cc(=O)c3ccccc3n2C)cc1 | / | / | / | / | / | .
O=C(/C=C/Nc1cccc(O)c1)c1ccccc1 | . | . | . | -8.73 | . | .
CCOC(=O)c1c(C)n(C)c2ccc(OCC(O)Cn3c(C)nc4ccccc43)cc12 (stereo not given) | 2.1 | . | / | . | / | 2
COc1ccc(N2C(=O)CSC2c2ccncc2)cc1 (stereo not given) | . | . | . | . | . | -7.4
SMILES | M1 ag | M1 antagonist | FXIIa mix inh | D1 mod | FXIa inh mix | DAT uptake mod
Cc1ccc(N=Nc2c(N)[nH]n3c(=O)cc(-c4ccccc4)nc23)cc1 | / | / | / | / | / | 1.6
COc1ccc(-c2noc(CCC(=O)Nc3cccc(C)c3)n2)cc1 | . | . | . | . | . | .
COc1cccc(C(=O)Nc2cccc(NC(C)=O)c2)c1 | . | . | . | . | . | .
O=C(Cn1nc(-c2ccccc2)ccc1=O)NCCN1CCN(Cc2ccccc2)CC1 | . | . | . | -5 | . | .
O=C(NC1CCCCC1)NC1CCN(S(=O)(=O)c2ccc3c(c2)OCCO3)CC1 | . | . | . | . | . | .
CNC(=S)NNC(=O)c1sccc1OCc1cccc(C(F)(F)F)c1 | / | / | / | / | / | .
CCOC(=O)c1[nH]c(C)c(/C(O)=C2\C(=O)C(=O)N(CCN(C)C)C2c2ccco2)c1C (stereo not given) | . | -2.3 | . | . | . | .
Cc1cccnc1Nc1nc(-c2ccc(O)c(O)c2)cs1 | / | / | / | / | / | 4.6
O=C(NC1CC2CCCC(C1)N2Cc1ccco1)NC12CC3CC(CC(C3)C1)C2 (stereo not given) | . | . | . | . | . | -7.4
Cc1c(CNC(=O)c2cnn3c2NC(c2ccc(Br)cc2)CC3C(F)(F)F)cnn1C (stereo not given) | . | . | . | . | . | 3.13
Cc1ccc2cc(CN(CCCN3CCOCC3)C(c3nnnn3Cc3ccco3)C(C)C)c(=O)[nH]c2c1C (stereo not given) | / | / | / | / | / | 3.7
Cc1cc(C(=O)CN2C(=O)c3ccccc3S2(=O)=O)c(C)n1-c1ccccc1 | . | . | . | -5 | . | .
Cc1nc2c(o1)CCc1ccccc1C2O (stereo not given) | . | . | . | . | . | .
CCCn1nc(Oc2nc(SC)nc(N(C)C)n2)ccc1=O | . | 2 | / | / | / | .
CCc1ccc(NC(=O)N(CCOC)C2CCN(C(C)=O)CC2)cc1 | / | / | / | / | / | .
Clc1ccc(CSc2cc3c(nn2)-c2ccccc2CC3)cc1Cl | / | / | / | / | / | .
O=C(CN1C(=O)C2CC=CCC2C1=O)Nc1ccc(S(=O)(=O)NC2=NCCCCC2)cc1 (stereo not given) | . | . | / | . | . | -8.1
CCOC(=O)C1CCCN(c2c(NCCCN(CC)c3ccccc3)c(=O)c2=O)C1 (stereo not given) | . | . | . | . | . | .
Cc1cc(C)n(-c2nc(NC(C)(C)C)nc(NC(C)(C)C)n2)n1 | . | . | . | . | . | .
Cc1cc(CN2C(=O)c3ccccc3C2=O)no1 | . | . | . | . | . | /
Cc1cc2nc(NC3=NCN(Cc4ccc5c(c4)OCO5)CN3)nc(C)c2cc1C | . | -5.1 | . | / | . | /
Cc1cccn2c(=O)c3cc(C(=O)N4c5ccccc5CC4C)n(C)c3nc12 (stereo not given) | . | . | . | -4.8 | . | /
Cc1ccccc1NC(=O)c1ccc(F)c(S(=O)(=O)N2CCN(c3ccccn3)CC2)c1 | . | . | . | -2.18 | . | .
CC(=O)Nc1c(C(=O)c2ccccc2)oc2ccccc12 | . | . | . | 6 | . | .
Cn1c(=O)cc(SCC(=O)NCCCN2CCN(c3ccccc3F)CC2)c2ccccc21 | . | . | . | . | . | .
SMILES | M1 ag | M1 antagonist | FXIIa mix inh | D1 mod | FXIa inh mix | DAT uptake mod
COc1ccc(-n2c(=S)[nH]c3cc(C(=O)NCc4ccco4)ccc3c2=O)cc1OC | . | . | . | . | . | .
CC(C)(C)NCCCCOc1ccccc1F | . | . | . | . | . | .
O=C(CCC(=O)c1cccs1)OCC(=O)N1CCN(S(=O)(=O)c2ccccc2)CC1 | . | . | . | . | . | .
COc1ccc(-c2noc(CCC(=O)Nc3nc4ccccc4s3)n2)cc1 | . | 0.77 | . | . | . | .
COc1ccc(CSc2nc(C)cc(=O)[nH]2)cc1 | . | . | . | . | . | .
C[C@@H]1C(=O)O[C@@H]2[C@H](O)C34[C@H]5C[C@@H](C(C)(C)C)C36[C@H](OC(=O)[C@@H]6O)OC4(C(=O)O5)[C@@]12O (stereo not given in full) | / | / | / | / | / | .
COc1ccc(/C(O)=C2/C(=O)C(=O)N(CCCN(C)C)C2c2ccco2)cc1Cl (stereo not given) | 35 | . | . | . | . | /
